Sampled rows, rich in hits. Any-hit rate of the full collection: about 3.4%.
TEAD-YAP inh – TEAD-YAP interaction inhibition, primary screen, TEAD-YAP interaction inhibitor project, luminescence, HEK-TIYL cells; AID 1259422, 2018; inhibition, % at 9.12 µM; TEAD-Gal4/YAP UAS-luciferase luminescence; 640,000 tested, 1.4% active; in the data active means inhibition above about 32%;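 further: 0% = median of test compound wells and 100% = reference inhibitor wells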
MITF inh – MITF inhibitors, primary screen, biochemical, AlphaScreen, human; 650,000 tested, 0.91% active; Microphthalmia-associated transcription factor (Homo sapiens), O75030; inhibition, % at 2.6 µM; AlphaScreen MITF homodimerization, bead proximity signal; in the data active means inhibition above about 50%;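 further: 0% = vehicle wells with protein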
GPR151 activ – activators of human GPR151, primary screen, cell-based, PathHunter beta-arrestin, luminescence | PathHunter beta-arrestin GPR151 cells | activation, % at 11.2 µM | 650,000 tested, 1% active; in the data active means activation above about 4.9%;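 further: 0% = median of compound wells and 100% = cells with positive control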
FBW7 activator – FBW7 E3 ligase activators, primary screen, biochemical, AlphaScreen, human | F-box/WD repeat-containing protein 7 (Homo sapiens), Q969H0 | AlphaScreen FBW7–phospho-cyclin E peptide binding, activator screen | normalized activity (activation), % at 26.1 µM | 650,000 tested, 0.13% active | AID 1259310, 2017; in the data active means normalized activity above about 1.9%;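 further: purified mutant Fbw7 with reduced substrate affinity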
GPR151 confirm – GPR151 activators, triplicate retest, confirmation, cell-based, PathHunter beta-arrestin, luminescence; AID 1508609, 2020; activation, % at 11.2 µM; 6,700 tested, under 10 active; GPR151 PathHunter beta-arrestin cells, 90 min; % of EA-reagent control over plate median; shares compounds with GPR151 activ;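 active means mean percent activation across replicates above the confirmation screen cutoff of 4.91%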
GPR119 counter – GPR119 activators in beta-arrestin cells, counter-screen for GPR151 activator project, cell-based, PathHunter beta-arrestin, luminescence, triplicate; shares compounds with GPR151 activ; 90 min; 0 = compound-well median, 100 = enzyme-acceptor control; activation, % at 11.2 µM; 6,700 tested, 0.3% active; AID 1508611, 2020;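 active means mean percent activation in the counterscreen above 29.09%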;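 further: counterscreen on off-target GPR119 to flag nonselective hits from the GPR151 activator screen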
Target sequence (Q8TDV5 whole entry, looked up): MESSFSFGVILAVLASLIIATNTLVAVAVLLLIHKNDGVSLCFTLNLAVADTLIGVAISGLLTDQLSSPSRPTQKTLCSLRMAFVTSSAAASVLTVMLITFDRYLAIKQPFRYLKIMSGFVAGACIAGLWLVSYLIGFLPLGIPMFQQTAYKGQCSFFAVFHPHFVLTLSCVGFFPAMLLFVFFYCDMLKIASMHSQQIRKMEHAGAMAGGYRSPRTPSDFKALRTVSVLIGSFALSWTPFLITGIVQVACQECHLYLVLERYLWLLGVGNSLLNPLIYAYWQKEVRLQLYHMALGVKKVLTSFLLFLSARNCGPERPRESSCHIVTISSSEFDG
An asterisk follows results filed as active; . = no result shown.

SMILES	TEAD-YAP inh	MITF inh	GPR151 activ	FBW7 activator	GPR151 confirm	GPR119 counter
Cc1ccc2onc(CNC(=O)N3CCCCC3)c2c1	-10	7	7.0*	0	0	4
CCC(=O)NNC(=O)CSc1nnc2c3c(C)c(C)sc3nc(C(C)C)n12	9	-1	0	0	.	.
Cc1ccc(N2CC(C(=O)Nc3ccccc3C(N)=O)CC2=O)cc1 (centres undefined)	3	15	-1	0	.	.
COc1cc(CCN2C(=O)N[C@@H](c3cccc(C(F)(F)F)c3)C(C(C)=O)=C2C)cc(OC)c1OC	.	-27	0	0	.	.
CC(O)CCc1nc2ccc([N+](=O)[O-])cc2[nH]1 (centres undefined)	-10	0	5.1*	0	-1	-4
O=C(N/N=C/c1cc(Br)cs1)c1cccc([N+](=O)[O-])c1	21	2	1	0	.	.
COc1ccc(-c2nnc(SCC(=O)N3c4ccccc4CC3C)o2)cc1 (centres undefined)	-10	4	5.8*	0	1	13
O=[N+]([O-])c1ccc2nc(CCCc3nc4ccc([N+](=O)[O-])cc4[nH]3)[nH]c2c1	13	5	-1	0	.	.
CC(C)CCN1CC[C@@H]2[C@H](CCCN2C(=O)Cc2cscn2)C1	10	6	0	0	.	.
CCOC(=O)N1CCN(Cc2cc(=O)oc3ccc(OC)cc23)CC1	-23	12	14*	0	0	1
Cc1cccn2c(=O)c3cc(C(=O)N(C(C)C)C(C)C)sc3nc12	5	-3	0	0	.	.
COc1ccc(-c2noc(COc3ccc4c(c3)OCO4)n2)cc1	3	9	5.1*	1	0	-1
O=C(Cc1nc2scc(-c3ccccc3)c2c(=O)[nH]1)N1CCOCC1	3	1	11*	0	0	13
N#CCSc1nnc(-c2cccc(S(=O)(=O)N3CCCCC3)c2)o1	13	-1	0	0	.	.
CC1CCN(C(=O)c2ccccc2C(=O)Nc2ccc3[nH]c(=S)sc3c2)CC1	-8	-1	0	0	.	.
O=C1C(c2ccc(F)cc2)N(C2CCCC2)C(=O)CN1C1CCCCC1 (centres undefined)	-6	-5	0	0	.	.
CC1CCCC(NC(=O)c2ccc3c(=O)n(Cc4ccc5c(c4)OCO5)c(=O)[nH]c3c2)C1C (centres undefined)	-5	-3	0	0	.	.
CC1CN(C(=S)NC(=O)C(C)(C)C)CC(C)O1 (centres undefined)	-2	-4	7.3*	0	1	-5
O=C1C(c2ccc(F)cc2)N(C2CCCCCCC2)C(=O)CN1C1CCCCCC1 (centres undefined)	-4	4	8.2*	1	-1	0
Cc1ccccc1CN1CCC(N2CCC(C(=O)NCC3CCCO3)CC2)CC1 (centres undefined)	9	6	8.4*	0	1	18
CCOC(=O)Cc1c(C)c2ccc(N(CC)CC)cc2oc1=O	-10	-14	7.2*	1	0	10
COc1ccccc1NC(=O)CSc1nc2ccsc2c(=O)n1-c1ccc(Cl)cc1	0	-4	5.6*	0	1	10
COCc1cccc(-c2ccc(C(=O)Nc3cccc(OC)c3)c(N3CCOCC3)n2)c1	-6	-10	-1	0	.	.
COc1ccc(OC)c(C2C(C(N)=O)=C(C)Nc3nc(CCCO)nn32)c1 (centres undefined)	-8	21	7.7*	1	1	-2
COc1cccc(-n2nc(C(=O)Nc3ccc(F)c(Cl)c3)c3ccccc3c2=O)c1	-5	13	0	0	.	.
SMILES	TEAD-YAP inh	MITF inh	GPR151 activ	FBW7 activator	GPR151 confirm	GPR119 counter
Cc1c(NC(=O)c2cc(-c3ccc(Cl)c(Cl)c3)on2)c(=O)n(-c2ccccc2)n1C	1	-10	8.5*	0	0	2
CC(C)(C)C1=NN(C(=O)c2ccc(I)cc2)C(O)(C(F)(F)F)C1 (centres undefined)	-6	-10	1	0	.	.
O=C(Cn1cccn1)N1CCC2(CC1)CC2C(=O)N1CCN(C/C=C/c2ccccc2)CC1 (centres undefined)	-4	-7	-1	0	.	.
Cc1ccc(N2CC(C(=O)Nc3ccccc3C(=O)NCCc3ccccc3)CC2=O)cc1 (centres undefined)	-10	9	5.3*	0	-1	-8
COc1ccc(/C=C(/NC(=O)c2ccc(C)cc2)C(=O)O)c(OC)c1	-3	-2	5.3*	0	1	13
Cc1nc(NS(C)(=O)=O)sc1C(=O)O	8	11	5.0*	0	0	5
O=C(Nc1nc(-c2ccccc2)c(C(=O)c2ccccc2)s1)c1ccccc1[N+](=O)[O-]	14	2	5.0*	0	1	9
[O-][n+]1ccccc1SSc1cccc[n+]1[O-]	96*	1	6.9*	0	-1	-14
O=C(CSc1cccc[n+]1[O-])N1CCCCCC1	2	2	2	0	.	.
COc1ccc(OC/C(O)=C(\C#N)c2nc3ccccc3[nH]2)cc1	0	7	1	-1	.	.
CC(C)C(NC(=O)/C(=C/c1ccc(F)cc1)NC(=O)c1ccccc1)C(=O)O (centres undefined)	-17	-10	0	0	.	.
O=c1[nH]c(N2CCCC2)nc2c1CCN(Cc1cccc3nccnc13)C2	4	12	-1	0	.	.
Cc1nc(NC(=O)c2ccccc2F)sc1C(=O)O	5	18	-6	1	.	.
COc1ccc(/C=C(\NC(=O)c2ccccc2)C(=O)NN)c(OC)c1	-1	-13	0	0	.	.
Cc1cc(C)cc(CN2CCc3nnc(CCNC(=O)COc4ccccc4)n3CC2)c1	6	1	0	0	.	.
S=C(NCCN1CCOCC1)Nc1cccc2ccccc12	-3	2	5.3*	0	0	-10
O=C(NCc1ccco1)c1ccccc1NC(=O)C1CC(=O)N(c2ccc(Cl)cc2)C1 (centres undefined)	3	0	6.8*	0	0	3
COc1ccc(-n2c(SCC(=O)Nc3ccccc3OC)nc3ccsc3c2=O)cc1	2	4	-1	0	.	.
C=CCNC(=O)c1cn(C(C)CC)cc(C(=O)NCc2ccsc2)c1=O (centres undefined)	-1	10	1	0	.	.
Cc1sc2nc(C(C)C)n3c(SCC(=O)NNC(=O)C(C)C)nnc3c2c1C	3	6	7.4*	0	1	8
CC1CN(c2nc3c(c(=O)[nH]2)CCN(Cc2c(O)ccc4ccccc24)C3)CC(C)O1 (centres undefined)	4	9	5.2*	0	1	1

Screening data (PubChem)
